This excerpt belongs to a sample that is enriched for hits.
SARS PLpro yeast = qHTS of Yeast-based Assay for SARS-CoV PLP. S. cerevisiae expressing SARS-CoV PLpro, growth rescue. Potency, µM (titrated, usually from 32.9 µM), for inactives: top-dose activity, positive = growth rescue, actives largely listed as activators. 0.19% of 330,000 active. AID 485353, 2010; calls by dose curve; also: potency is read from the fitted curve at half-maximal effect; 0% is about no effect; nearly all actives have a fitted effect of over 55% in size
AmpC inh no detg = qHTS Inhibitors of AmpC Beta-Lactamase (assay without detergent); Potency, µM (series often up to 57.1 µM), for the others: at the highest dose activity change, negative = inhibition, usual class: inhibitors; AmpC nitrocefin hydrolysis, absorbance 480 nm, 0.0001% Triton; 0.52% of 330,000 active; P00811;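 also: potency is read from the fitted curve at half-maximal effect; plate controls were no compound for no effect and no enzyme for full effect; nearly all actives have a fitted effect of over 20% in size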
Target sequence (P00811 whole entry, looked up): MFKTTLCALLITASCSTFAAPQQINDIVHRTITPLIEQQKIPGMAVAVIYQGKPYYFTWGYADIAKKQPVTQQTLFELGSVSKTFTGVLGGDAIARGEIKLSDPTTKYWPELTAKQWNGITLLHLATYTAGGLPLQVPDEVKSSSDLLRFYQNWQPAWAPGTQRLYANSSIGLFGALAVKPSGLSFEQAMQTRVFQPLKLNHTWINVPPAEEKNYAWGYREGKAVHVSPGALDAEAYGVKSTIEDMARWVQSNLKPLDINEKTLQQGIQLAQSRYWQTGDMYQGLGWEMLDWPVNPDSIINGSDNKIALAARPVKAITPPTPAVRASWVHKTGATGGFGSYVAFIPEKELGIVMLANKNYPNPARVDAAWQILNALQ
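AmpC (5.3 nM in the dispensed reagent) in 20 mM phosphate pH 7.0 with 0.01% (detergent screen) or 0.0001% Triton X-100 was preincubated with compounds for 15 min at room temperature. Nitrocefin was then added from an 800 uM solution, and hydrolysis was followed at 480 nm.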
AMA1 RON2 block = qHTS for Inhibitors of AMA1-RON; Towards Development of Antimalarial Drug Lead: Primary Screen; AID 720542, 2013; Potency, µM (highest dose often 58.2 µM), for inactives: top-dose activity change, negative = inhibition, most hits filed as inhibitors; AlphaScreen AMA1-biotinylated RON2 peptide binding; 0.2% of 360,000 active;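 also: potency is read from the fitted curve at half-maximal effect; 0% = vehicle wells and -100% = peptide control; nearly all actives have a fitted effect of over 45% in size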
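AMA1 (3D7) with his tag at 25 nM final met compounds first, then biotinylated RON2 peptide at 25 nM; detection used donor plus acceptor beads, 10 µg/mL apiece, read by AlphaScreen after 30 min at room temperature.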
CHX counter = Cycloheximide Counterscreen for Small Molecule Inhibitors of Shiga Toxin. 12% of 300,000 active. cell reporter, cycloheximide protein synthesis inhibition counterscreen. AID 2314, 2010. max response, %; in the data active = max response mostly above about 13%, no sharp cut-off; inactive = mostly below about 14%; also: read at 38.3 µM for the half of the compounds with a filed dose; 0% is about no effect
AmpC inh detg = qHTS Inhibitors of AmpC Beta-Lactamase (assay with detergent). Potency, µM (titrated, usually from 114 µM), without a hit: at the top dose activity change, negative = inhibition, most hits filed as inhibitors. P00811. 0.041% of 370,000 active. AmpC hydrolysis of nitrocefin, absorbance 480 nm, 0.01% Triton;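 also: potency is read from the fitted curve at half-maximal effect; 0% = no-compound wells and -100% = no-enzyme wells; nearly all actives have a fitted effect of over 25% in size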
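AmpC (5.3 nM in the dispensed reagent) in 20 mM phosphate pH 7.0 with 0.01% (detergent screen) or 0.0001% Triton X-100 was preincubated with compounds for 15 min at room temperature. Nitrocefin was then added from an 800 uM solution, and hydrolysis was followed at 480 nm.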
Shiga toxin inh = A qHTS for Small Molecule Inhibitors of Shiga Toxin | Vero cells, Shiga toxin protein synthesis inhibition reporter | inhibition, % at 38.7 µM | 9.2% of 290,000 active | AID 2315, 2010; in the data active = inhibition mostly above about 28%, no sharp cut-off; inactive = mostly below about 43%; also: 0% is about no effect
Numbers without * were called inactive; u = inconclusive; x = not tested or not shown. Unless noted, calls follow the shape of the dose curve; as a rule, active = well fitted curve in the direction sought with a large enough effect; inconclusive = small, poorly fitted or top-dose-only effect, or another doubt; inactive = no such curve, though single readings can be large; an effect the other way counts as inactive or inconclusive.

SMILES	SARS PLpro yeast	AmpC inh no detg	AMA1 RON2 block	CHX counter	AmpC inh detg	Shiga toxin inh
CCOc1cccc(N2CCN(CCNC(=O)Nc3ccc(C)cc3)CC2)c1C	-5%	-19%	-7%	-2	-14%	-2
O=C(N/N=C\CCc1ccccc1)c1ccco1	2%	-18%	57%	38*	-3%	50*
N#Cc1c(N)nc2c(c1-c1ccccc1)CCCC2	0%	-11%	5%	-3	u	7
COc1ccc(CNC(=O)c2ccc(NC(=O)N3CCCCc4ccccc43)cc2)cc1	x	x	x	x	1%	x
Cc1csc(-c2coc3cc(O)cc(C)c3c2=O)n1	-6%	-43%	0%	30*	-2%	108*
CCN1/C(=C/C(C)=C/c2sc3ccccc3[n+]2CC)Sc2ccccc21	-19%	14%	28µM*	-9	1%	-21
FC(F)Oc1ccccc1NC(=S)NCCc1ccccc1	x	x	-5%	x	x	x
CN(C)c1ccc(N=C/C=C2/N(C)c3ccccc3C2(C)C)cc1	-12%	-32%	u	62*	-6%	78*
CCCS(=O)(=O)C/C(N)=N/OC(=O)c1ccccc1Cl	-4%	6%	9%	-1	-2%	32
CSc1nc(-c2ccc(Cl)cc2)nn1S(=O)(=O)c1ccccc1	19%	-30%	-6%	10	-3%	34
CC(O)CNCCCOc1cccc(Oc2ccccc2)c1 (centres undefined)	0%	15%	-13%	15	-2%	27
O=C(CN1C(=O)NC2(CCCCCC2)C1=O)NC1CCCCCCC1	5%	-20%	-11%	-3	1%	3
O=C(CSc1nc2ccccc2[nH]1)NCc1ccccc1	8%	-22%	-1%	36*	11%	68*
Cc1ccc2nc(NC(=O)c3ccc4c(c3)OCO4)sc2c1	-2%	-35%	-4%	62*	-6%	76*
S=C(Nc1ccc2nsnc2c1)N1CCCC1	-2%	-6%	13%	46*	-4%	89*
Cc1ccc(C(=O)Nc2nc3ccc(S(=O)(=O)N4CCCC4)cc3s2)cc1	x	x	x	x	-5%	x
CCOc1cc(C2NN=C(c3ccc(C)cc3)S2)ccc1O (centres undefined)	-10%	-28%	25%	30*	-8%	94*
COC(=O)c1ccc(C(=O)OC)c(NC(=O)CN2CCN(c3ccc(OC)cc3)CC2)c1	10%	-15%	-2%	-2	1%	-11
CC(C)Sc1nc(SCC(=O)NCc2ccco2)c2c3c(sc2n1)COC(C)(C)C3	4%	21%	-13%	93*	-13%	183*
CC(C)(C)c1ccc(SC2=C[C@@]3(O)CC[C@@H](O)[C@@](Sc4ccc(C(C)(C)C)cc4)(C2=O)[C@H]3O)cc1	x	x	0%	x	x	x
CN(Cc1cccs1)C(=O)CCNS(=O)(=O)c1ccc(Br)cc1	23%	-23%	-4%	x	-8%	x
CCC(=NCc1ccco1)c1c(O)n(-c2ccccc2)c(=O)[nH]c1=O	6%	-18%	5%	-2	-1%	-12
CCOC(=O)N1CCN(C(=O)C2CCCN(S(=O)(=O)c3c(C)cc(C)cc3C)C2)CC1 (centres undefined)	2%	166%	-4%	-4	0%	-8
COc1ccc(CNc2nc(-c3cccnc3)nn2C(=O)c2cccs2)cc1	6%	-19%	-2%	29*	2%	13
CCCN(CCC)CCNC(=O)CCC(=O)Nc1ccc2nc(N3CCOCC3)cc(C)c2c1	4%	-1%	-8%	40*	-1%	75*
CCOc1cc(S(=O)(=O)NCc2ccco2)c(OCC)cc1-n1cnnn1	0%	-1%	0%	34*	u	76*
COc1cc(C(=O)NC(=S)Nc2ccccc2N2CCCC2)cc(OC)c1OC	-7%	84%	7%	2	-10%	-4
COc1ccccc1C(C)NC(=O)c1ccc(S(=O)(=O)NCc2ccco2)cc1 (centres undefined)	5%	-35%	-8%	x	x	x
NCC(=O)N[C@@H](CCCN=C(N)N)C(=O)NCC(=O)N[C@@H](CC(=O)O)C(=O)N[C@@H](CC(N)=O)C(=O)N1CC[C@@H](C(=O)O)C1	x	x	x	-8	x	2

Screens from PubChem BioAssay.
